# Shiga toxin inh = blocks Shiga toxin action in Vero cells | inhibition, % at 38.7 µM | Vero cells, Shiga toxin protein synthesis inhibition reporter | actives 9.2% (n = 290,000) | AID 2315; in the data active = inhibition mostly above about 28%, no sharp cut-off; inactive = mostly below about 43%; also: 0% is about no effect
# Giardia FBPA inh = Giardia lamblia aldolase inhibition | A8B2U2 | AID 2451 | purified Giardia FBPA | Potency, µM (top dose mostly 59.6 µM), for inactives: at the top dose activity, negative = inhibition, hits mostly inhibitors | actives 0.71% (n = 290,000); also: potency is read from the fitted curve at half-maximal effect; % is scaled to controls: 0 for no effect and ±100 for the full control effect; nearly all actives have a fitted effect of over 55% in size
# Target sequence (A8B2U2 whole entry, looked up): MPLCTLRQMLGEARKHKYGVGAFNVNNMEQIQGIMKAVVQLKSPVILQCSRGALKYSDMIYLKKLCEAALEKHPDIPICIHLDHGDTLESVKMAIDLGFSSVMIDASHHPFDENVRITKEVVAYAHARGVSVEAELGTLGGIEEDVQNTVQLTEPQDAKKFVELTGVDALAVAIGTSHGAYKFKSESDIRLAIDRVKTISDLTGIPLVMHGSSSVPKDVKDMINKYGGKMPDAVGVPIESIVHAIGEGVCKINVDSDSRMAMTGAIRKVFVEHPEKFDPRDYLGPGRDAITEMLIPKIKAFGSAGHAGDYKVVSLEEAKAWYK
#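 40 nM FBPA preincubated 10 min at RT with compound (up to 57.5 uM final), then substrate plus GAPDH/TPI/NAD/arsenate coupling and diaphorase/resazurin added. Fluorescence read after 20 min at RT, 525/598 nm.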
# Pf growth 48h = inhibits P. falciparum growth in the first generation, 48 h. P. falciparum luciferase growth in erythrocytes, 48 h. Potency, µM (highest dose often 28.7 µM), for the others: at the highest dose activity change, negative = inhibition, hits mostly inhibitors. actives 5.9% (n = 310,000); also: potency is read from the fitted curve at half-maximal effect; % is scaled to controls: 0 for no effect and ±100 for the full control effect
#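 Luciferase-expressing P. falciparum in infected erythrocytes (2% hematocrit, 0.1% parasitemia final) in RPMI 1640/0.5% Albumax were exposed to compound for 48 hours at 37 C, 5% CO2; growth read as luminescence.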
# Pf growth 96h = P. falciparum growth inhibition at 96 hour, primary screen for plastid delayed-death inhibitors. P. falciparum luciferase reporter growth, 96 h. Potency, µM (titrated, usually from 28.7 µM), without a hit: top-dose activity change, negative = inhibition, most hits filed as inhibitors. actives 6.9% (n = 320,000); also: potency is read from the fitted curve at half-maximal effect; % is scaled to controls: 0 for no effect and ±100 for the full control effect
#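 Erythrocytes infected with luciferase-expressing P. falciparum were dispensed at 2% hematocrit and 0.05% parasitemia (final), then incubated with compounds 96 hours at 37 C in 5% CO2. Luminescence after detection reagent addition reported growth.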
# Cycloheximide cs = counter-screen for Shiga toxin inhibitors: cycloheximide protein synthesis inhibition | cell reporter, cycloheximide protein synthesis inhibition counterscreen | max response, % | actives 12% (n = 300,000) | AID 2314; in the data active = max response mostly above about 13%, no sharp cut-off; inactive = mostly below about 14%; also: read at 38.3 µM for the half of the compounds with a filed dose; 0% is about no effect
# NS1 function inh = blocks influenza NS1 protein function. Potency, µM (titrated, usually from 46.1 µM), inactives show at the top dose activity, positive = more growth. actives 0.4% (n = 270,000). AID 2326; calls by dose curve; also: potency is read from the fitted curve at half-maximal effect; actives are rising curves; nearly all actives have a fitted effect of over 50% in size
#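 Recovery from NS1-induced slow growth read by OD600 in budding yeast switched to galactose assay medium (pH 6.0, -URA) at 1:100 dilution. Compound 23 nl per well; the matching strain lacking NS1 serves as control.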
# Starred values were filed as active, the others as inactive; i = inactive; ? = inconclusive; . = no result shown; + = active, no number; [ ] = remark or other dose. Most compounds without a hit are left out; they make up all but 21% or so of the library. Unless noted, calls follow the shape of the dose curve; as a rule, active = well fitted curve in the direction sought with a large enough effect; inconclusive = small, poorly fitted or top-dose-only effect, or another doubt; inactive = no such curve, though single readings can be large; an effect the other way counts as inactive or inconclusive.
SMILES,Shiga toxin inh,Giardia FBPA inh,Pf growth 48h,Pf growth 96h,Cycloheximide cs,NS1 function inh
CN(Cc1cnccn1)Cc1cn(Cc2ccccc2)nc1-c1ccc2c(c1)OCO2,17.5,-2.0%,?,?,7.8,3.6%
Cn1c(C(=O)N2CCN(c3ccc(F)cc3)CC2)cc2c(=O)n(C)c3ccccc3c21,.,.,.,.,.,-49.9%
NC(=S)n1[nH]c(-c2ccc([N+](=O)[O-])cc2)c(N=Nc2cccc(Cl)c2)c1=O,-6.3,6.8%,?,24.6%,10.6,.
CC(C)Sc1nc(N)nc(-c2cccs2)c1C#N,105.3*,1.5%,71.1%,52.1%,33.4*,-27.9%
Cc1[nH]n(-c2ccccc2)c(=O)c1C=Nc1ccc2[nH]c(=O)[nH]c2c1,-4.3,-2.1%,2.1%,22.3%,1.6,17.8%
Cc1ccc(S(=O)(=O)N(C)CCCC(=O)N2CCCCC2)cc1,.,0.1%,-2.5%,297.1%,-3.4,14.1%
CCc1ccc(CN(Cc2cccnc2)C(=O)/C=C/c2ccc(OC)cc2)cc1,34.0*,-2.5%,8.28µM*,?,25.0*,11.3%
CCN1C(=O)N[C@@H](c2ccccc2)C1=O,.,0.4%[21.7 µM],0.2%[12.8 µM],9.0%[12.8 µM],.,.
O=C(O)COc1ccccc1/C=N/NC(=O)CN1CCN(Cc2ccc(Cl)cc2)CC1,-4.1,1.3%,30.6%,-19.6%,-3.2,5.1%
CC(=O)NC1CSCC1OC(C)=O (stereo unspecified),-11.4,0.1%,0.0%,9.28µM*,-6.4,-0.8%
CC(=O)c1cccc(CN2CCCC(C(=O)Nc3ccc(-c4ccco4)cc3)C2)c1 (stereo unspecified),-2.1,4.8%,10.4µM*,-14.7%,-2.2,14.8%
CC1CCC(C(C)C)[C@H](O)C1 (stereo partly specified),.,6.8%,.,.,.,.
O=[N+]([O-])c1cccnc1N1CCC(c2cc(-c3ccc(Cl)cc3Cl)n[nH]2)CC1,-9.2,-5.4%,?,.,-2.0,18.3%
O=C(Nc1cc2c(cc1Cl)OCCCO2)c1ccc(F)cc1,113.8*,0.8%,202.6%,169.2%,89.1*,7.5%
Cc1nc(-c2cccc(NC(=O)c3ccc(-n4nccc4C)cc3)c2)cs1,.,.,14.6%,?,.,.
N#Cc1cccc(NC(=O)N2CC[C@@]3(CCCN(C(=O)c4ccco4)C3)C2)c1,.,1.1%,.,.,.,.
CO/N=C/C(C#N)=C/c1ccc(OC)cc1,60.8*,-0.5%,47.9%,85.7%,43.4*,-1.4%
Nc1ccc(C23CC4CC(CC(CO)(C4)C2)C3)cc1,11.8,0.6%,-4.3%,?,19.3*,?
C=CCn1c(SC(C)C(=O)NCCC2=CCCCC2)nc2ccccc2c1=O (stereo unspecified),-2.1,7.5%,.,13.1µM*,2.2,-68.0%
CCOC(=O)c1ccc(Nc2ccc([N+](=O)[O-])cn2)cc1,+,2.9%,135.1%,?,30.7*,1.1%
COc1ccc(C)cc1Nc1nc(-c2ccccc2O)nc2ccccc12,-7.2,-10.2%,?,?,-3.4,4.1%
Cc1ccc(NC(=O)Cc2noc3ccccc23)cc1,68.4*,-2.2%,236.3%,238.6%,45.8*,-6.1%
Cc1cc(S(=O)(=O)N2CCCC(C)C2)ccc1-n1cnnn1 (stereo unspecified),-4.8,-1.0%,-4.7%,15.9%,-4.1,-3.2%
CN(c1ccccc1)S(=O)(=O)c1cccc(NC(=O)CSc2nncs2)c1,-3.4,-7.5%,-14.9%,?,-1.8,-0.4%
Cn1c(O)c(N=Nc2ccc(F)cc2)c2ccccc21,35.3,-6.0%,i,-3.1%,39.8*,.
SMILES,Shiga toxin inh,Giardia FBPA inh,Pf growth 48h,Pf growth 96h,Cycloheximide cs,NS1 function inh
CC1CCCCC1NC(=O)c1ccc(S(=O)(=O)NNC(=O)c2ccncc2)cc1 (stereo unspecified),-11.0,-10.2%,2.08µM*,-11.4%,-1.3,-3.0%
Cc1cc(C)n2ncc(-c3cccc(Br)c3)c2n1,55.0*,1.1%,20.4%,?,64.6*,-9.6%
CC(C)C(=O)Nc1ccc2c(c1)nc1n2CCSC1,39.9*,-24.6%,70.1%,.,18.7,16.6%
OCC1(Cc2cccc(Cl)c2)CCCN(Cc2cnn(-c3ccccc3)c2)C1 (stereo unspecified),-13.8,1.3%,8.28µM*,-8.4%,-3.2,3.1%
COc1cccc(C2=NN(C(=O)c3cccs3)C(O)(C(F)(F)F)C2)c1 (stereo unspecified),4.2,-4.1%,3.7µM*,-10.4%,13.1,.
CC(=O)c1ccc(OCC(=O)Nc2ccc3nc(C)sc3c2)cc1,-3.3,0.5%,-43.0%[1.15 µM],-11.6%,-3.1,9.9%
COc1ccc(/C=N/NC(=O)c2cccnc2)cc1,121.0*,4.5%,.,-3.6%,31.5*,2.0%
CCN1CCN(c2ccc(N3CCN(S(=O)(=O)c4ccc(C)c([N+](=O)[O-])c4)CC3)nn2)CC1,.,.,13.1µM*,0.928µM*,.,.
CCN(CC)CCNc1ncnc2c1sc1nc(N3CCOCC3)c3c(c12)CCCC3,-5.7,-10.3%,9.28µM*,?,-1.2,3.5%
Cc1nonc1C(=O)N/N=C/c1cccc(O)c1,65.3*,0.4%,-14.9%,2.08µM*,53.7*,-12.0%
COc1nc(NCc2cccnc2)nc(OC)n1,32.9,27.0%,1.3%,?,10.9,13.4%
COc1ccc(NC(=S)NNC(=O)C(C)n2nc(C)c([N+](=O)[O-])c2C)cc1 (stereo unspecified),21.3,6.0%,4.7%,.,-1.3,4.0%
O=C(CCNC(=O)C1CCN(S(=O)(=O)c2ccc(F)cc2)CC1)NCc1ccc(Cl)cc1,7.4,.,12.5%,30.4%,8.7,3.0%
C=CCn1c2ccccc2c(=O)c2cc(C#Cc3cc(OC)cc(OC)c3)ccc21,.,.,11.7µM*,?,.,.
O=C(NN=C1CCCC1)c1cccs1,91.5*,-4.9%,25.9%,94.8%,62.9*,21.4%
Clc1ccc(-c2c[n+](Cc3ccc(Cl)cc3Cl)c3n2CCCCC3)cc1,0.6,5.3%,1.65µM*,0.165µM*,-0.7,-0.1%
Nc1ncc(-c2ccccc2)c(-c2ccc(O)cc2O)n1,-7.6,12.7%,.,-5.4%,-4.8,2.8%
